Measurements published in ChEMBL document CHEMBL1157539, “Thousands of chemical starting points for antimalarial lead identification” (Nature, 2010).

Tested on: Plasmodium falciparum
Assay: GSK_TCMDC: Inhibition of Plasmodium falciparum Dd2 in whole red blood cells, using parasite LDH activity as an index of growth. Test compounds present at 2uM
Assay type: functional

| Structure (SMILES) | Inhibition [%] |
| --- | --- |
| COc1ccc2c(NCCc3ccccc3)cc(-c3ccccc3)nc2c1.Cl | 1 |
| CC1CN(c2cccc3c2nc(-c2cncc(C#N)c2)n3CCNCc2ccccc2)CC(C)O1.O=C(O)C(F)(F)F (stereo not given) | 9 |
| Nc1c(Cl)cc(C(O)CNCCCCCCCCCc2ccccn2)cc1Cl (stereo not given) | 83 |
| NC(=O)c1ccccc1OCC(=O)Nc1cccc(-c2ccc(-c3nc4cc(C(F)(F)F)ccc4[nH]3)cc2)c1 | 17 |
| CCCCCCCN1CC[C@@H](CCCc2ccnc3ccc(OCCN4CCNCC4)cc23)[C@@H](CC)C1.Cl | 98 |
| CS(=O)(=O)NCCCNCc1cccc(-c2cccc(-c3nc4cc(C(F)(F)F)ccc4[nH]3)c2)c1.O=C(O)C(F)(F)F | 100 |
| CN1CCCC1CCNC(=O)[C@H](CC1CCCCC1)NC(=O)c1ccc(O)c(-c2ccc(Cl)c(Cl)c2)c1 (stereo not given in full) | 35 |
| COc1ccc(-n2ccnc2SCC(=O)Nc2cc(Cl)ccc2OC)c(OC)c1 | 92 |
| Cl.O=C(OCC1CCN(Cc2ccccc2)C1)c1ccc(Cl)cc1 (stereo not given) | 4 |
| CCOC(=O)c1c(C)noc1Nc1ccc(OC)cc1 | 0 |
| NCCNC(=O)c1ccc(-c2cnc3[nH]cc(-c4ccc(C(N)=O)cc4)c3c2)cc1 | 98 |
| O=c1c2ccccc2[nH]c2nc3ccccc3c(Nc3ccccc3)c12 | 97 |
| COc1ccc(C2=C(Nc3ccc4oc5ccccc5c4c3)c3ccccc3C2=O)cc1 | 92 |
| Nc1nccc2ccc(-c3ccncc3)cc12 | 95 |
| CCc1c(C)nc(-n2nc(C)cc2NC(=O)C(CC)c2ccccc2)[nH]c1=O (stereo not given) | 93 |
| O=C(O[C@@H]1CN[C@H](C#Cc2cc3c(Nc4ccc5c(cnn5Cc5ccccc5)c4)ncnc3s2)C1)N1CCCC1 | 87 |
| COc1ccc(NC(=O)c2ccc(NC(=O)c3ccc(Cl)cc3)cc2)cc1N1CCN(C)CC1 | 40 |
| COc1ccc(-c2cnn3ccc(Nc4cc(OC)c(OC)c(OC)c4)nc23)cc1OC | 100 |
| CCCNC(=O)C1CCN(C(c2ccc(Cl)cc2)c2ccc(Cl)cc2)CC1 | 96 |
| COc1ccc(C=Cc2cc(=N)c3ccccc3[nH]2)cc1.I | 16 |

| Structure (SMILES) | Inhibition [%] |
| --- | --- |
| COc1ccccc1N1CCN(CCCCNC(=O)c2ccc(NC(=O)c3ccc4ccccc4c3)cc2)CC1 | 18 |
| CCOCCCNc1sc(S(=O)(=O)c2ccccc2)nc1S(=O)(=O)c1ccc(C)cc1 | 87 |
| CC(C)C[C@@H](/C=N/N1CCOC1=O)NC(=O)[C@H](CC(C)C)NC(=O)c1ccc(OCCN2CCOCC2)cc1 | 87 |
| CS(=O)(=O)c1ccc(CCNCc2ccc(-c3ccc(CN(C(=O)C4CC(=O)c5ccccc54)C4Cc5ccccc5C4)cc3)nc2)cc1.O=C(O)C(F)(F)F (stereo not given) | 21 |
| CC(C)CN1CCCN(Cc2cccc(NC(=O)c3ccc(Cl)c(Cl)c3)c2)CC1.O=C(O)C(F)(F)F | 9 |
| O=C(c1ccc(-c2ccccn2)s1)N1CCc2cc3nccc(N4CCN5CCC[C@H]5C4)c3cc21 | 49 |
| CCc1cc(NC2CCN(C)CC2)nc(Nc2cccc(OC)c2)n1 | 37 |
| Cc1ccc(CN2CCN(Cc3cccc(NC(=O)c4ccc5ccccc5c4)c3)CC2)cc1C.O=C(O)C(F)(F)F | 23 |
| CC1=C(C(=O)OC(C)C)C(c2ccccc2Cl)C2=C(CC(c3ccccc3)CC2=O)N1 (stereo not given) | 84 |
| Cl.O=C(N[C@@H](Cc1cc(F)cc(F)c1)[C@H](O)CNCc1cccc(C(F)(F)F)c1)c1cc(C2CCCC2)cc(N2CCCC2=O)c1 | 45 |
| O=C(Nc1cc(=O)[nH]c2nc(-c3ccccc3)nn12)C1CCCCC1 | 89 |
| Cc1ccccc1Nc1nc(NCCc2ccccc2)nc2ccccc12 | 18 |
| O=C(Nc1cccc(-c2cc3ccccc3[nH]2)c1)C1CCN(Cc2ccccc2O)CC1 | 25 |
| Cc1cccc2nc(-c3cccc(-c4ccc(CN5CCN(CCO)CC5)cc4)c3)[nH]c12.O=C(O)C(F)(F)F | 63 |
| Cc1cc(NC(=O)c2ccc(-c3ccccc3)cc2)no1 | 57 |
| Cc1ccc(-c2ccc3c(c2)C=C(C(=O)NC2CCN(CCNC(=O)c4cccs4)CC2)CCC3)cc1.O=C(O)C(F)(F)F | 30 |
| Cc1c(C(=O)C2CC2CN2CCC(N3CCCC3)CC2)sc2ccccc12 (stereo not given) | 9 |
| Cc1nc(-c2cccc(Nc3nccc(NCC(O)c4ccccc4)n3)c2)cs1 (stereo not given) | 82 |
| COc1ccc(-c2cccc(NC(=O)c3ccc(F)cc3)c2)cc1CN1CCCN(C)CC1.O=C(O)C(F)(F)F | 35 |
| O=C(/C=C/c1ccc(Br)cc1)NCCCCCN1CCC(c2c[nH]c3ccccc23)CC1 | 19 |
